Source: PubChem BioAssay (EPA / NIEHS)
Results filed as inconclusive are left out. Activity calls are given as the source filed them. Rule for the calls, unless noted: active = hit-call score of the fitted dose curve at least 0.9, where 1 is the maximum; inconclusive = response in the unintended direction; inactive = score below 0.9. *1 amine or outer side, *2 acyl side, *3 side chain or, on linkers, in order; H or OH if unused. Where a SMILES comes first, the peptide text is derived from it. Bridges are numbered along the chain shown (N, C = ends). [ ]: non-standard residue; d: D form. The star is where a group is joined. X3 = NC1=N[C@@H]([C@H](N[*:1])C(=O)[*:2])C[C@H](O)N1; ΔAla(Z-3-ureido) = NC(=O)N/C=C(\N)C(=O)O; β3hOrn = NCCC[C@H](N)CC(=O)*; Dap = NC[C@H](N)C(=O)O

Experiments:
[1] = TOX21_p53_BLA_p2_viability: Viability Assessment in the Tox21 HCT-116 p53 Agonism Beta-lactamase Assay, Phase 2 (AID 2283591);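 note: actives lower the ATP signal meaning cytotoxicity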
Outline: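 HCT116 p53-bla cells, 4000/well, dosed after 5 h plating (217-fold dilution of DMSO stocks) and incubated 16 h at 37C. Viability taken as cellular ATP by CellTiter-Glo luminescence after 30 min RT; signal loss marks cytotoxicity.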

[2] = target: Cellular tumor antigen p53 (Homo sapiens) (UniProt P04637); assay: TOX21_p53_BLA_p2_ratio: Tox21 HCT-116 p53 Agonism Beta-lactamase Assay, Ratio, Phase 2 (AID 2283592)
Outline: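 An inducible beta-lactamase reporter in HCT116 cells signals p53 pathway activation. After 16 h chemical exposure at 37C, cells load CCF4-AM substrate for 2 h at room temperature; activity is the cleaved/uncleaved emission ratio relative to DMSO.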

[3] = TOX21_p53_BLA_p4_viability: Viability Assessment in the Tox21 HCT-116 p53 Agonism Beta-lactamase Assay, Phase 4 (AID 2283597);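 note: hits lower the luminescence signal meaning cytotoxicity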
Outline: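 Compound exposure of HCT116 cells lasts 16 h at 37C, 5% CO2, with DMSO stocks diluted 217-fold. Cellular ATP is then quantified by CellTiter-Glo luminescence after 30 min at room temperature.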

[4] = TOX21_p53_BLA_p5_viability: Viability Assessment in the Tox21 HCT-116 p53 Agonism Beta-lactamase Assay, Phase 5 (AID 2283600)
Outline: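 Counter-readout for cytotoxicity: ATP-dependent luminescence from CellTiter-Glo, read in the beta-lactamase wells after 30 min at RT, following a 16 h compound exposure at 37C.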

[5] = target: Cellular tumor antigen p53 (Homo sapiens) (UniProt P04637); assay: TOX21_p53_BLA_p4_ratio: Tox21 HCT-116 p53 Agonism Beta-lactamase Assay, Ratio, Phase 4 (AID 2283601)
Outline: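 HCT-116 p53 beta-lactamase reporter cells (4000/well) preincubated 5 h, then compound (217-fold dilution of DMSO stock) for 16 h at 37C. CCF4-AM substrate added 2 h at room temperature; 460/530 nm emission ratio fitted upward versus DMSO.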

[6] = TOX21_PR_BLA_Followup_Agonist_viability: Viability Assessment in the Tox21 HEK293 Progesterone Receptor (PR) Agonism Beta-lactamase Follow-Up Assay (AID 2283935);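 note: signal loss means lower viability so actives are cytotoxic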
Outline: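 Multiplexed viability counter-screen: ATP-coupled luciferase signal measured after 30 min at room temperature, following 16 hr compound treatment of PR-UAS-bla HEK293T cells grown in charcoal-stripped serum.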

[7] = TOX21_PR_BLA_Followup_Antagonist_viability: Viability Assessment in the Tox21 HEK293 Progesterone Receptor (PR) Antagonism Beta-lactamase Follow-Up Assay (AID 2283936);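 note: hits lower the luminescence signal meaning cytotoxicity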
Outline: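 PR-UAS-bla HEK293T cells (3,000/well, 2% charcoal-stripped FBS) given compound plus R5020 agonist, 16 h at 37C. CellTiter-Glo added after bla read, 30 min at room temperature; luminescence loss indicates cytotoxicity.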

[8] = target: PGR (gene 5241) (UniProt P06401); assay: TOX21_PR_LUC_Followup_Agonist: Tox21 HEK293 Progesterone Receptor (PR) Agonism Luciferase Follow-Up Assay (AID 2283937; active = hit-call score of the fitted dose curve at least 0.9, where 1 is the maximum; inactive = score below 0.9)
Outline: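 Agonist mode: reporter cells carrying PR-A and luciferase are treated 16 h with test compounds at 37C. Luciferase induction is measured by luminescence and fitted upward against DMSO.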

[9] = TOX21_PR_LUC_Followup_Antagonist_viability: Viability Assessment in the Tox21 HEK293 Progesterone Receptor (PR) Antagonism Luciferase Follow-Up Assay (AID 2283940)
Outline: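 Cellular ATP, measured with luciferase-coupled CellTiter-Glo, served as the viability endpoint after HEK293-PR-A-luc cells were exposed to test compounds for 16 h at 37C.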

[10] = TOX21_PR_LUC_Followup_Agonist_viability: Viability Assessment in the Tox21 HEK293 Progesterone Receptor (PR) Agonism Luciferase Follow-Up Assay (AID 2283941);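 note: loss of signal means cytotoxicity so actives lower viability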
Outline: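 Luminescent ATP quantitation (CellTiter-Glo) serves as the read-out; a drop flags cytotoxic compounds. Cells are HEK293-PR-A-luc grown in 10% charcoal-stripped FBS, plated 3,000/well, and exposed to compound for 16 h.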

[11] = target: Cellular tumor antigen p53 (Homo sapiens) (UniProt P04637); assay: TOX21_p53_BLA_p5_ratio: Tox21 HCT-116 p53 Agonism Beta-lactamase Assay, Ratio, Phase 5 (AID 2283599)
Outline: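 HCT-116 p53-bla cells (4000/well) plated 5 h, dosed with compound (217-fold DMSO dilution) for 16 h at 37 C; CCF4-AM substrate 2 h at room temperature. Activity is the 460/530 nm emission ratio (405 nm excitation), fitted in gain-of-signal direction versus DMSO.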

[12] = target: Thyroid hormone receptor alpha (Rattus norvegicus) + Thyroid hormone receptor beta (Rattus norvegicus) (UniProt P18113+P63059); assay: TOX21_TR_LUC_GH3_Antagonist_Followup: Tox21 GH3 Thyroid Hormone Receptor Antagonism Luciferase Follow-Up Assay (AID 2283942)
Outline: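 Antagonist mode: GH3 cells seeded 1,500/well, compounds at 15 concentrations (92 uM to 5nM final) plus T3 at 1.0 nM final, 24 h at 37C. Luciferase read with ONE-Glo after 30 min at room temperature.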

[13] = target: THRB (gene 7068) (UniProt P10828); assay: TOX21_TRB_BLA_Antagonist_Followup_ratio: Tox21 Thyroid Hormone Receptor beta Antagonism Beta-lactamase (BLA) Follow-Up Assay, Ratio (AID 2283958)
Outline: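 In this antagonist-mode follow-up, a stably integrated GAL4-TRβ LBD fusion drives a UAS-beta-lactamase reporter in HEK293T cells. Loss of ratio signal relative to DMSO after 18 h treatment indicates activity; parallel CellTiter-Glo flags cytotoxicity.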

[14] = target: Retinoic acid receptor RXR-alpha (Homo sapiens) (UniProt P19793); assay: TOX21_TR_RXR_BLA_Antagonist_Followup_ratio: Tox21 Thyroid Hormone Receptor beta Retinoid X Receptor alpha (RXRa) Antagonism Beta-lactamase (BLA) Follow-Up Assay, Ratio (AID 2283972)
Outline: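 Antagonist mode used GAL4 UAS-driven beta-lactamase in HEK293T cells expressing RXRa, treated for 16 h with compound concentration series. Activity was taken from the blue/green (460:530 nm) ratio of cleaved to uncleaved substrate.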

[15] = CCTE_Harrill_HTTr_Viability_MCF7: CCTE's 6-hour Cell Viability Assessment for the High-Throughput Transcriptomics (HTTr) Platform, in MCF-7 cells cultured in DMEM + 10% fetal bovine serum, Harrill Lab (AID 2284010; active = hit-call score of the fitted dose curve at least 0.9, where 1 is the maximum; inactive = score below 0.9)
Outline: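 Viability measured through PI dye exclusion by high-content imaging at 6 h post-dosing.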

Chain of Cellular tumor antigen p53 (Homo sapiens) (P04637 whole entry, looked up): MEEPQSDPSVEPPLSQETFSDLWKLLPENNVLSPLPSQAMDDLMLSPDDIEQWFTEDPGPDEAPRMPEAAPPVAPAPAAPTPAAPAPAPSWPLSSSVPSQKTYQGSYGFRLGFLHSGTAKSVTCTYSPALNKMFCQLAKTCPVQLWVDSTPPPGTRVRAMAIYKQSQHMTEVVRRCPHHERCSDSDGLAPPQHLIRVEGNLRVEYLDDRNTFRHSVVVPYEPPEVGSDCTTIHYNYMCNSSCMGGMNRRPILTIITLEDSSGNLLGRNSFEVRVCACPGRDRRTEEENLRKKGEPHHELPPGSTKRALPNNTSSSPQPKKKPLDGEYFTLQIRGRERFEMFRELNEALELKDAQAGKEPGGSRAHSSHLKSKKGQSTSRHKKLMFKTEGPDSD
Chain of THRB (gene 7068) (P10828 whole entry, looked up, the tested form may be a part): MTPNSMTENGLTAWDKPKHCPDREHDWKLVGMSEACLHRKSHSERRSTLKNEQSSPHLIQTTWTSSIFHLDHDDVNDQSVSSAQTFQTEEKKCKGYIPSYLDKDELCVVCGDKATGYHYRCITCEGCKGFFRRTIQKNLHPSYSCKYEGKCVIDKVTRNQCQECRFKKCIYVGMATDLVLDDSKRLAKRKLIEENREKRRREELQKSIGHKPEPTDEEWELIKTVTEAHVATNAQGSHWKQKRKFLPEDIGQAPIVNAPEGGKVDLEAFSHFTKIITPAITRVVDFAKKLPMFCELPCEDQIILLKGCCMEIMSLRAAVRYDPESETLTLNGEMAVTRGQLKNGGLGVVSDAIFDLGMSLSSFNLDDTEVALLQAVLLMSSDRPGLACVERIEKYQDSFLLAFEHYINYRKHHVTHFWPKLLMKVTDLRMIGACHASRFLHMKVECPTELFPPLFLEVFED
Chain of Retinoic acid receptor RXR-alpha (Homo sapiens) (P19793 whole entry, looked up, the tested form may be a part): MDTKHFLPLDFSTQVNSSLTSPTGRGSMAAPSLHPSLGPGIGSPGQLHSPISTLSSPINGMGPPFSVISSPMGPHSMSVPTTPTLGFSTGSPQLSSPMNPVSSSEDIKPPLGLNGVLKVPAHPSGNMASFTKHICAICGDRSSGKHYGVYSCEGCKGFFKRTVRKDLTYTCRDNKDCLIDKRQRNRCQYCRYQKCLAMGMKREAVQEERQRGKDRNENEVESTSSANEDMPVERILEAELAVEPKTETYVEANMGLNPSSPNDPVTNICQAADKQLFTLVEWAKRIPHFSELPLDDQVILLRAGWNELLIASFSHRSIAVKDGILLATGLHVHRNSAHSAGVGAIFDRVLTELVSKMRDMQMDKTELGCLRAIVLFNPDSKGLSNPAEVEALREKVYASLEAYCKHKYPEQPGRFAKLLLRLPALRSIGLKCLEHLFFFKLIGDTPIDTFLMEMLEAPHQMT
Chain of PGR (gene 5241) (P06401 whole entry, looked up): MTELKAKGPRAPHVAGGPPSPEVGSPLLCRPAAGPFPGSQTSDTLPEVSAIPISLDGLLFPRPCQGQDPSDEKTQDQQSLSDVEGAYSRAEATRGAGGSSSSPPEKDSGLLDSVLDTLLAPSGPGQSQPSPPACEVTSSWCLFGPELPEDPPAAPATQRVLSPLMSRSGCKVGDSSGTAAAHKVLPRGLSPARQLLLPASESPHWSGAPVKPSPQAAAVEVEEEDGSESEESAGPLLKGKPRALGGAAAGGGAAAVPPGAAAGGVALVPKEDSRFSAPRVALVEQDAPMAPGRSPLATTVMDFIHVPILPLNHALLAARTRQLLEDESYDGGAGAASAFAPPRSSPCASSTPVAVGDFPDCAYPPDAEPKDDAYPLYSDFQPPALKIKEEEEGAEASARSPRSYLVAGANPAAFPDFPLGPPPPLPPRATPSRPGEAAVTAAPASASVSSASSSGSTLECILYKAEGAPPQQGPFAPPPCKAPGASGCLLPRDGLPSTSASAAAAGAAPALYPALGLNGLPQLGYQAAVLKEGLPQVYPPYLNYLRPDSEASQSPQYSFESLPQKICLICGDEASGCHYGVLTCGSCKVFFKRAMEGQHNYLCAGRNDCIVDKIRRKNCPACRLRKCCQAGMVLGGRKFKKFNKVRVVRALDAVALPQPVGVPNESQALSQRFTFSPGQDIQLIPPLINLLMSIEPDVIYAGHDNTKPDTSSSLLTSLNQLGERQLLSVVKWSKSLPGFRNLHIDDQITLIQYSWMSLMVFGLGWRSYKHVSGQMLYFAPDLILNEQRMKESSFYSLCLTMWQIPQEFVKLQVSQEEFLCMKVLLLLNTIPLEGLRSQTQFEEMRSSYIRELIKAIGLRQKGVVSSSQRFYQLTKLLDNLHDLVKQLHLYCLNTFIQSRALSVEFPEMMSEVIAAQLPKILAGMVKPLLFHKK

Compound: CC(=O)OCC(=O)[C@@]1(O)CC[C@H]2[C@@H]3CCC4=CC(=O)C=C[C@]4(C)[C@@]3(F)[C@@H](O)C[C@@]21C
- outcome [1]: inactive
- outcome [2]: inactive
- outcome [3]: inactive
- outcome [4]: inactive
- outcome [5]: inactive
- outcome [6]: inactive
- outcome [7]: inactive
- AC50 [8]: 0.123 µM (active)
- outcome [9]: inactive
- outcome [10]: inactive

Compound: CCCCCCN
- outcome [1]: inactive
- outcome [2]: inactive
- outcome [11]: inactive
- outcome [4]: inactive

Compound: CN1c2cc(O)c(N=NC(N)=O)cc2CC1S(=O)(=O)O (stereo unspecified)
- outcome [1]: inactive
- outcome [2]: inactive
- outcome [11]: inactive

Compound: C[C@@H]1C\C=C/C=C/C=C/C=C/[C@H](O[C@@H]2O[C@H](C)[C@@H](O)[C@H](N)[C@@H]2O)C[C@@H]2O[C@](O)(C[C@@H](O)C[C@@H]3O[C@@H]3/C=C\C(=O)O1)C[C@H](O)[C@H]2C(=O)O
- outcome [1]: inactive
- outcome [2]: inactive
- outcome [11]: inactive

Compound: ClC(Cl)(Br)Br
- outcome [1]: inactive
- outcome [2]: inactive
- outcome [4]: inactive

Compound: CCNc1cc(O)ccc1C
- outcome [1]: inactive
- outcome [2]: inactive
- outcome [3]: inactive
- outcome [4]: inactive
- outcome [5]: inactive

Compound: COc1ccc(/C=C/C(=O)Nc2ccccc2C(=O)O)cc1OC
- outcome [1]: inactive
- outcome [2]: inactive
- outcome [3]: inactive
- outcome [4]: inactive
- AC50 [12]: 2.7 µM (active)
- outcome [13]: inactive
- outcome [14]: inactive

Compound: NC(=S)NC(N)=S
- outcome [1]: inactive
- outcome [2]: inactive
- outcome [3]: inactive
- outcome [4]: inactive
- outcome [5]: inactive

Compound: CC(=O)[C@H]1CC[C@H]2[C@@H]3C[C@H](C)C4=CC(=O)CC[C@]4(C)[C@H]3[C@@H](O)C[C@]12C
- outcome [1]: inactive
- outcome [2]: inactive
- outcome [11]: inactive

Compound: CC(O)c1ccccc1 (stereo unspecified)
- outcome [1]: inactive
- outcome [2]: inactive
- outcome [3]: inactive
- outcome [4]: inactive
- outcome [5]: inactive

Compound: C[C@@H]1CC[C@H]2C(C)(C)[C@H]3C[C@@]12CC[C@@]3(C)O
- outcome [1]: inactive
- outcome [2]: inactive
- outcome [3]: inactive
- outcome [4]: inactive
- outcome [5]: inactive

Compound: Cc1cc(C(=O)NCCc2ccc(S(=O)(=O)NC(=O)NN3CCCCCC3)cc2)no1
- outcome [1]: inactive
- outcome [2]: inactive
- outcome [3]: inactive
- outcome [5]: inactive

Compound: CCOC(=N)CC(=O)OCC
- outcome [1]: inactive
- outcome [2]: inactive
- outcome [3]: inactive
- outcome [15]: inactive

Compound: O=P(O)(O)C(O)(Cn1ccnc1)P(=O)(O)O
- outcome [1]: inactive
- outcome [2]: inactive
- outcome [11]: inactive
- outcome [4]: inactive
- outcome [5]: inactive

Compound: C=C(C)C(=O)OCC[N+](C)(C)C
- outcome [1]: inactive
- outcome [2]: inactive
- AC50 [11]: 72.9 µM (active)
- outcome [5]: inactive

Compound: CC1(N)CCC(C(C)(C)N)CC1 (stereo unspecified)
- outcome [1]: inactive
- outcome [2]: inactive
- outcome [11]: inactive
- outcome [4]: inactive

Compound: NCCC[C@H](N)CC(=O)N[C@H]1CNC(=O)[C@H]([C@H]2C[C@H](O)NC(N)=N2)NC(=O)/C(=C/NC(N)=O)NC(=O)[C@H](CO)NC(=O)[C@H](CO)NC1=O (β3hOrn-[Dap]SS[ΔAla(Z-3-ureido)][X3]; lactam 1-C)
- outcome [1]: inactive
- outcome [2]: inactive
- outcome [3]: inactive
- outcome [5]: inactive

Compound: CC(=O)SC[C@@H](C)C(=O)N1CCC[C@H]1C(=O)N[C@@H](Cc1ccccc1)C(=O)O
- outcome [1]: inactive
- outcome [2]: inactive
- outcome [11]: inactive
- outcome [4]: inactive

Compound: NS(=O)(=O)c1cc2c(cc1Cl)NC(CC1CCCC1)NS2(=O)=O (stereo unspecified)
- outcome [1]: inactive
- outcome [2]: inactive
- outcome [11]: inactive
- outcome [4]: inactive
